In PubChem BioAssay (NCI):
This is part of a sample that, as a whole, favours compounds with a hit. Of some 83,000 tested, about 20% had one in any assay.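 Single-concentration screen, 48 h exposure, 96-well plates. Endpoint: percent growth. Below 10 = active.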 Calls of active or inactive are those of the source.

Key:
Assay in all cases: NCI-60 one-dose screen, 48 h (100 = growth as untreated, 0 = no growth, -100 = all killed)
Conditions in all cases: 10 µM unless noted
HCT-15 colon = test system: HCT-15 colon
HT29 colon = test system: HT29 colon
SNB-75 CNS = test system: SNB-75 CNS
SNB-19 CNS = test system: SNB-19 CNS
U251 CNS = test system: U251 CNS
PC-3 prostate = test system: PC-3 prostate
SK-MEL-5 melanoma = test system: SK-MEL-5 melanoma
UACC-62 melanoma = test system: UACC-62 melanoma
LOX IMVI melanoma = test system: LOX IMVI melanoma
SK-MEL-28 melanoma = test system: SK-MEL-28 melanoma
SK-MEL-2 melanoma = test system: SK-MEL-2 melanoma
EKVX NSCLC = test system: EKVX NSCLC
SN12C renal = test system: SN12C renal
UO-31 renal = test system: UO-31 renal
ACHN renal = test system: ACHN renal
CAKI-1 renal = test system: CAKI-1 renal
A498 renal = test system: A498 renal
CCRF-CEM leukemia = test system: CCRF-CEM leukemia
MOLT-4 leukemia = test system: MOLT-4 leukemia
TK-10 renal = test system: TK-10 renal

Measured: growth

Clc1nc2ccccc2nc1-c1nnc(C2CCCCC2)o1
inactive: HCT-15 colon 71.7% | HT29 colon 109% | SNB-75 CNS 97.2% | SNB-19 CNS 98.7% | U251 CNS 97.9% | PC-3 prostate 95.8% | SK-MEL-5 melanoma 98.8% | UACC-62 melanoma 96.4% | LOX IMVI melanoma 66.6% | SK-MEL-28 melanoma 104% | SK-MEL-2 melanoma 102% | EKVX NSCLC 98.8% | SN12C renal 101% | UO-31 renal 92.7% | ACHN renal 99.2% | CAKI-1 renal 89.5% | A498 renal 89.3% | CCRF-CEM leukemia 84.9% | MOLT-4 leukemia 109%

Brc1ccccc1/C=N/Nc1nc(N/N=C/c2ccccc2Br)nc(N2CCOCC2)n1
inactive: HCT-15 colon 81.1% | HT29 colon 74% | SNB-75 CNS 132% | SNB-19 CNS 101% | U251 CNS 96.5% | PC-3 prostate 84% | SK-MEL-5 melanoma 69.6% | UACC-62 melanoma 102% | LOX IMVI melanoma 103% | SK-MEL-28 melanoma 99.3% | SK-MEL-2 melanoma 96.3% | SN12C renal 98.8% | UO-31 renal 78.6% | TK-10 renal 99.4% | ACHN renal 93.6% | CAKI-1 renal 109% | A498 renal 50.2% | CCRF-CEM leukemia 80.1% | MOLT-4 leukemia 72.6%

Cn1cc(-c2nnc(N)nc2-c2c[nH]c3ccc(F)cc23)c2cc(F)ccc21
inactive: HCT-15 colon 62% | HT29 colon 73.8% | SNB-75 CNS 100% | SNB-19 CNS 75.8% | U251 CNS 70.6% | PC-3 prostate 72.2% | SK-MEL-5 melanoma 96.8% | UACC-62 melanoma 73.8% | LOX IMVI melanoma 65.4% | SK-MEL-28 melanoma 94.4% | SK-MEL-2 melanoma 97.1% | EKVX NSCLC 89.1% | SN12C renal 81.3% | UO-31 renal 57.1% | ACHN renal 47.7% | CAKI-1 renal 76.4% | A498 renal 86.3% | CCRF-CEM leukemia 39.4% | MOLT-4 leukemia 23.5%

O=C(CSc1nnc(-c2ccc(Cl)cc2)n1-c1ccccc1)Nc1cccc(Cl)c1
inactive: HCT-15 colon 79.5% | HT29 colon 71.6% | SNB-75 CNS 42.5% | SNB-19 CNS 80.2% | U251 CNS 50.2% | PC-3 prostate 75.5% | SK-MEL-5 melanoma 96.4% | UACC-62 melanoma 97.7% | SK-MEL-28 melanoma 97.8% | SK-MEL-2 melanoma 101% | SN12C renal 25.4% | UO-31 renal 12.6% | TK-10 renal 75.1% | CAKI-1 renal 64.9% | A498 renal 95.9% | CCRF-CEM leukemia 78.3% | MOLT-4 leukemia 85.6%
active: LOX IMVI melanoma 7.5% | ACHN renal 9.9%

Cc1cccc2c3c(sc12)C(c1ccc(F)cc1)C(C#N)=C(/N=C/c1ccc(Cl)cc1)O3 (configuration not stated)
inactive: SNB-75 CNS 29.5% | SNB-19 CNS 26.4% | PC-3 prostate 13.6% | UACC-62 melanoma 18% | SK-MEL-28 melanoma 62.2% | SN12C renal 25.5% | UO-31 renal 34.6% | CAKI-1 renal 33.9% | CCRF-CEM leukemia 13.5% | MOLT-4 leukemia 15.2%
active: HCT-15 colon 3.92% | HT29 colon -28.5% | U251 CNS 4.91% | SK-MEL-5 melanoma 5.84% | LOX IMVI melanoma 9.59% | SK-MEL-2 melanoma -5.29% | A498 renal -20.2%

CNC(=O)c1cc(Oc2ccc3nc(NC(=O)c4ccc(N5CCOCC5)c(C(F)(F)F)c4)sc3c2)ccn1
inactive: HCT-15 colon 51.5% | HT29 colon 48.5% | SNB-75 CNS 96.2% | SNB-19 CNS 86.6% | U251 CNS 65.6% | PC-3 prostate 59% | SK-MEL-5 melanoma 28.8% | UACC-62 melanoma 47.7% | LOX IMVI melanoma 76.3% | SK-MEL-28 melanoma 86.1% | EKVX NSCLC 78.7% | SN12C renal 90.4% | UO-31 renal 54.7% | TK-10 renal 127% | ACHN renal 91.5% | CAKI-1 renal 87.2% | CCRF-CEM leukemia 75.6% | MOLT-4 leukemia 75.8%

CS(=O)(=O)c1ncc(-c2ccccc2)cn1
inactive: HCT-15 colon 89.1% | HT29 colon 105% | SNB-75 CNS 110% | SNB-19 CNS 98.1% | U251 CNS 99.3% | PC-3 prostate 100% | SK-MEL-5 melanoma 93% | UACC-62 melanoma 89% | LOX IMVI melanoma 84.6% | SK-MEL-28 melanoma 98% | SK-MEL-2 melanoma 97.6% | SN12C renal 96.4% | UO-31 renal 85.1% | ACHN renal 97.3% | CAKI-1 renal 107% | A498 renal 86.5% | CCRF-CEM leukemia 86.6% | MOLT-4 leukemia 97.2%

Cc1cccc(/C=C/C(=O)Nc2ncc(Cc3cccc(C)c3)s2)c1
active: HT29 colon 2.82% | SNB-75 CNS 8.11% | SK-MEL-5 melanoma -19% | CCRF-CEM leukemia 9.99%
inactive: HCT-15 colon 17.5% | SNB-19 CNS 47.2% | U251 CNS 22.1% | PC-3 prostate 13% | UACC-62 melanoma 14.8% | LOX IMVI melanoma 23.3% | SK-MEL-28 melanoma 49.8% | EKVX NSCLC 36.8% | SN12C renal 38.5% | UO-31 renal 35.4% | TK-10 renal 54.6% | ACHN renal 42.1% | CAKI-1 renal 25.3% | MOLT-4 leukemia 22%
